11 compounds from PubChem BioAssay (NCATS) can be followed below.

Assay [1] is described as follows: A High-Content qHTS Against Drug Library for the Identification of Small Molecules that Inhibit DYT1 Early Onset Primary Dystonia-Associated Cell Pathology (AID 1645839; calls by dose curve; further: potency means the concentration at half of the fitted maximal effect; on % pathology change, negative = correction: series mostly up to about 46 µM). The procedure, abridged: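 High-content imaging quantified EGFP-TorsinA mislocalization in HEK293-derived cells inducibly expressing DYT1 mutant torsinA, after 48 h exposure to compound given together with tetracycline induction. Cell count served as a toxicity channel alongside %pathology.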
For orientation: Quantitative high-throughput screening tests each substance at several concentrations.

Assay [2] deals with Cytochrome P450 2D6 (Homo sapiens) (UniProt P10635). In words: Cytochrome P450 family 2 subfamily D member 6 (CYP2D6) small molecule antagonists: luciferase biochemical (cell-free) qHTS assay (AID 1645840). Further: nearly all actives have a fitted effect of over 55% in size. Further: potency means the concentration at half of the fitted maximal effect. On activity change, negative = inhibition: series mostly up to about 57 µM; on the % scale 0 is the no-effect control and ±100 the full control effect. The procedure, abridged: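 P450-Glo CYP2D6 system: proluciferin substrate converted by enzyme to luciferin, read by luminescence proportional to activity. Enzyme-substrate mix with compound 10 min at room temperature, then NADPH regeneration 1 h before detection reagent.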

Assay [3] addresses Cytochrome P450 2C9 (Homo sapiens) (UniProt P11712). In words: Cytochrome P450 family 2 subfamily C member 9 (CYP2C9) small molecule antagonists: luciferase biochemical (cell-free) qHTS assay (AID 1645842). Further: nearly all actives have a fitted effect of over 55% in size. Further: potency means the concentration at half of the fitted maximal effect. On activity change, negative = inhibition: series mostly up to about 57 µM; on the % scale 0 is the no-effect control and ±100 the full control effect. The procedure, abridged:
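P450-Glo CYP2C9 system: proluciferin substrate with enzyme in mix containing 0.4% BSA, 10 min at room temperature, then NADPH regeneration solution added and incubated 1 h at 37C. Detection reagent stopped reaction; luminescence read after 20 min as RLU.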

The nature of assay [4]: Primary qHTS for inhibitors of nuclear receptor binding SET domain protein 2 (NSD2) in an isogenic RCH-ACV NSD2 p.E1099K mutant (9B) (AID 1645876; active means well fitted curve in the direction sought with a large enough effect; an effect the other way counts as inactive or inconclusive; further: nearly all actives have a fitted effect of over 70% in size; further: potency means the concentration at half of the fitted maximal effect; on activity change, negative = viability loss: on the % scale 0 is the no-effect control and ±100 the full control effect).
A short description of assay [5]: Primary qHTS for inhibitors of nuclear receptor binding SET domain protein 2 (NSD2) in an RCH-ACV wild type WT cells (2C) (AID 1645877; active means well fitted curve in the direction sought with a large enough effect; an effect the other way counts as inactive or inconclusive; further: nearly all actives have a fitted effect of over 70% in size; further: potency means the concentration at half of the fitted maximal effect).
Assay [6] has as its target N-terminal Xaa-Pro-Lys N-methyltransferase 1 (Homo sapiens) (UniProt Q9BV86). Put plainly: Confirmatory qHTS for Inhibitors of N-terminal methyltransferase 1 (NTMT1): MTaseGlo Assay (AID 1645874; active means well fitted curve in the direction sought with a large enough effect; an effect the other way counts as inactive or inconclusive; further: potency means the concentration at half of the fitted maximal effect; nearly all actives have a fitted effect of over 65% in size). Particulars: NTMT1 enzyme, MTase-Glo SAH luminescence. The gist of the method: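 Enzyme mix (125 nM NTMT1, 100 uM SAM) + compound, 15 min RT; + 1 uM SPKRIA, 30 min RT, dark; MTase-Glo reagent 30 min, detection solution 30 min; luminescence. % inhibition vs no-enzyme/DMSO controls, 4-parameter Hill fit.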

Assay [7] deals with Cytochrome P450 3A4 (Homo sapiens) (UniProt P08684). In words: Cytochrome P450 family 3 subfamily A member 4 (CYP3A4) small molecule antagonists: luciferase qHTS assay (AID 1645841). Further: nearly all actives have a fitted effect of over 45% in size. The gist of the method:
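Luminescent CYP3A4 activity readout: compounds plus enzyme-substrate mix 10 min at room temperature, reaction started with NADPH regenerating system for 1 h, stopped with detection reagent, read after 20 min. Ketoconazole served as control.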

The structures appear in SMILES notation. Records with an inconclusive call do not appear. A number with no mark means an inactive call. Calls of active or inactive are those of the source. Unless noted, the call rests on the fitted dose curve; in most records, active means well fitted curve in the direction sought with a large enough effect in the repeat runs; inconclusive means weak or mixed curves; inactive means no such curve, though single readings can be large; an effect the other way counts as inactive or inconclusive.

Chain of Cytochrome P450 2C9 (Homo sapiens) (P11712 whole entry, looked up): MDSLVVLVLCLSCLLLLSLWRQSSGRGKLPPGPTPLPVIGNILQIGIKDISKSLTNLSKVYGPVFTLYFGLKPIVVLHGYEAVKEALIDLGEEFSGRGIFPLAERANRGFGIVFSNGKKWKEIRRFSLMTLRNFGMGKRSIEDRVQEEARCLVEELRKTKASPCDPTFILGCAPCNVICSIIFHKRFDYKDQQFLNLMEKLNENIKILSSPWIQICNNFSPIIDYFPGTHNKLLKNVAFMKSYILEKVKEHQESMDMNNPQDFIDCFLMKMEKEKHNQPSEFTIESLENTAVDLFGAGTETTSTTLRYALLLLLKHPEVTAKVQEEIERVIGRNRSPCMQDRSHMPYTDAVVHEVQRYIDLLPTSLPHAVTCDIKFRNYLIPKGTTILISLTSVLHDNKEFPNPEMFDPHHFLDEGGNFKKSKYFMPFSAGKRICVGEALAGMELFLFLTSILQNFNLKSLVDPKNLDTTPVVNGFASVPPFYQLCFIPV
Chain of Cytochrome P450 2D6 (Homo sapiens) (P10635 whole entry, looked up): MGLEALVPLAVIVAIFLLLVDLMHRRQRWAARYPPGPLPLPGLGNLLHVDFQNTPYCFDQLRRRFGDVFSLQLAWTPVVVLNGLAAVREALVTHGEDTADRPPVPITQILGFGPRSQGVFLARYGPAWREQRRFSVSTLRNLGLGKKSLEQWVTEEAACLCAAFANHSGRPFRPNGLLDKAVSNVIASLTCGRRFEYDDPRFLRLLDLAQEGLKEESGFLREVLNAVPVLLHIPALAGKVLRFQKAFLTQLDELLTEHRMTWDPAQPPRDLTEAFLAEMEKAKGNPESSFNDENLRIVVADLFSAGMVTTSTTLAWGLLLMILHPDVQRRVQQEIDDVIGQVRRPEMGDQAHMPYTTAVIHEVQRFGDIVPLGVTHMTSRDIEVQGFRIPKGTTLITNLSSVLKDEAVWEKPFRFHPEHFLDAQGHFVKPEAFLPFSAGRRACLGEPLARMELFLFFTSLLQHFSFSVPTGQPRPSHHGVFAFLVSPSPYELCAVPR
Chain of Cytochrome P450 3A4 (Homo sapiens) (P08684 whole entry, looked up): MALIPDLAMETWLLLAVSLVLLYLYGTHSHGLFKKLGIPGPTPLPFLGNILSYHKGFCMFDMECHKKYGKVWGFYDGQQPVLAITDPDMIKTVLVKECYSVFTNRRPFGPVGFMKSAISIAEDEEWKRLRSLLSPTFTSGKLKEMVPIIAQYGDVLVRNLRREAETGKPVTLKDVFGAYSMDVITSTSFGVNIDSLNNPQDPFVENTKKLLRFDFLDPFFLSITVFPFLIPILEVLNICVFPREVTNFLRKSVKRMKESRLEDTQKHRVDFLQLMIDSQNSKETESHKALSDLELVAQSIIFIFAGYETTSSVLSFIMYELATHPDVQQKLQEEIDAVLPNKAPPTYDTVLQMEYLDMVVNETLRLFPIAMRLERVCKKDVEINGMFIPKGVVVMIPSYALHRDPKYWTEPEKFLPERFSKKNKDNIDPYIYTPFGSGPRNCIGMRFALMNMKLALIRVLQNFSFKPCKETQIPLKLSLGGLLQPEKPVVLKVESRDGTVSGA
Chain of N-terminal Xaa-Pro-Lys N-methyltransferase 1 (Homo sapiens) (Q9BV86 whole entry, looked up): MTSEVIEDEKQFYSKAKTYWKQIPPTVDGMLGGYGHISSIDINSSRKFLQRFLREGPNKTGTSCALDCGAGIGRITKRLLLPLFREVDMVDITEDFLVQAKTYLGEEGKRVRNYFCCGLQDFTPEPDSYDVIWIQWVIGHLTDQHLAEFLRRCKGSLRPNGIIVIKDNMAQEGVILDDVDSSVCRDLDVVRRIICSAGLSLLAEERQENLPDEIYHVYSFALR

With `NCCO`, the Potency result in assay [1], in assay [2], in assay [3] and in assay [4] was “inactive” throughout.

Regarding `Nc1ccc(O)c(C(=O)O)c1`, the Potency entry in assay [1], in assay [2] and in assay [3] was “inactive” throughout.

With `O=C(OCc1ccccc1)c1ccccc1`, the Potency entry in assay [1], in assay [2], in assay [3], in assay [4] and in assay [5] was “inactive” in each case.

As for `O=C(O)Cc1cccc(-c2cc(CCCCCCc3ccc(O[C@H]4O[C@H](CO)[C@@H](O)[C@H](O)[C@@H]4O)c(-c4cccc(CC(=O)O)c4)c3)ccc2O[C@H]2O[C@H](CO)[C@@H](O)[C@H](O)[C@@H]2O)c1`, the % pathology change, negative = correction in assay [1] was -6.26% [at 0.369 µM]. In addition, the values for the activity change, negative = inhibition in assay [2] and in assay [3] were -6.59% [at 0.91 µM] and 11.7% [at 0.91 µM], respectively. In addition, the activity change, negative = viability loss in assay [4] was 9.79% [at 0.588 µM]. Further, the outcome in assay [5] was “inactive [at 0.588 µM]”.

`Clc1ccccc1-c1nc(-c2ccncc2)no1`: the Potency entry in assay [1] is “inactive”. Also, the figures for the Potency in assay [2], in assay [3] and in assay [6] were 3.47 µM (active), 5.49 µM (active) and 25.1 µM (active), respectively.

As for `Oc1c(Br)cc(Br)c2cccnc12`, the results for the Potency in assay [1], in assay [4] and in assay [5] were 5.62 µM (active), 3.76 µM (active) and 3.35 µM (active), respectively. The Potency entry in assay [2] and in assay [3] was “inactive” throughout. Besides, in assay [7], the result was inactive.

Consider `CCCCCCCC/C=C/C(=O)O`, for which the Potency result in assay [1], in assay [2] and in assay [3] was “inactive” throughout.

For `Cc1[nH]cnc1CN1CCc2c(c3ccccc3n2C)C1=O`, the Potency entry in assay [1], in assay [4] and in assay [5] was “inactive” in each case. Besides, the Potency in assay [2] was 7.76 µM (active); in assay [3], 1.55 µM (active).

In the case of `Nc1c(CC(=O)O)cccc1C(=O)c1ccc(Br)cc1`, the Potency entry in assay [1], in assay [2] and in assay [3] was “inactive” each time.

For `C/C(=N\O)c1ccc(OCC(=O)N2CCCCC2)cc1`, the Potency entry in assay [1], in assay [2], in assay [3], in assay [4] and in assay [5] was “inactive” in each case.

Turning to `CCOc1ccc2nc(S(N)(=O)=O)sc2c1`, the Potency result in assay [1] and in assay [2] was “inactive” in each case.
